Measurements reported in the supplement of paper PMC6897291.
Structures can show the parent of a compound that is named as a salt.

Each compound was assayed on RIVA (assay: growth inhibition by drug alone (1 - RLU/untreated control) (fraction); higher = stronger inhibition). Details: 100 nM; time (day): 5; 177Lu-lilotomab satetraxetan 0 ug/ml.
Summary of the method: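 Compound doses on the pre-printed Selleck Cambridge Cancer Compound library plates were 10/100 nM for RIVA cells and 10/1,000 nM for U-2932 cells, seeded at 3,000 cells/well. Before seeding, cells were washed after 18 h with or without a radiolabelled anti-CD37 antibody conjugate (~600 MBq/mg; 0.5 µg/ml RIVA, 1 µg/ml U-2932). Growth inhibition was derived from RealTime-Glo luminescence relative to untreated no-drug control wells. Readings were taken daily starting on day 3, each after 1 h at 37°C, and each well's RLU was divided by the mean of 48 such wells per plate and subtracted from 1.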

SMILES	growth inhibition by drug alone
CNCc1ccc(-c2[nH]c3cc(F)cc4c3c2CCNC4=O)cc1	-0.0791
O=C(O)c1ccc(-c2c[nH]c3ncc(-c4ccccc4)cc23)cc1C1CCCC1	-0.364
CC(=O)c1c(C)c2cnc(Nc3ccc(N4CCNCC4)cn3)nc2n(C2CCCC2)c1=O	-0.138
CCN(CC)CCCCNc1ncc2cc(-c3cc(OC)cc(OC)c3)c(NC(=O)NC(C)(C)C)nc2n1	-0.379
CCC(C)(C)C(=O)O[C@H]1C[C@@H](C)C=C2C=C[C@H](C)[C@H](CC[C@@H]3C[C@@H](O)CC(=O)O3)[C@H]21 [Simvastatin (Zocor)]	-0.115
CC[C@H](Nc1ncnc2[nH]cnc12)c1nc2cccc(F)c2c(=O)n1-c1ccccc1	0.175
CC(C=CC(=O)NO)=CC(C)C(=O)c1ccc(N(C)C)cc1 (stereo unspecified) [Trichostatin A (TSA)]	0.223
COc1ccc2c3n(c(=NC(=O)c4cccnc4)nc2c1OC)CCN3	0.0156
NC(=O)c1ccc(-c2nc(-c3ccccn3)c(-c3ccc4c(c3)OCO4)[nH]2)cc1	-0.195
CNC(=O)c1cc(Oc2ccc(NC(=O)Nc3ccc(Cl)c(C(F)(F)F)c3)c(F)c2)ccn1 [Regorafenib (BAY 73-4506)]	0.302
Cc1cnc(Nc2ccc(OCCN3CCCC3)cc2)nc1Nc1cccc(S(=O)(=O)NC(C)(C)C)c1	-0.41
CCOc1ccc(Nc2nc(-c3c(C)nc4ccccn34)cs2)cc1	0.951
CC(C)C[C@H](NC(=O)[C@H](Cc1ccccc1)NC(=O)c1cnccn1)B(O)O [Bortezomib (Velcade)]	0.978
O=C1CN2Cc3c(ccc(Cl)c3Cl)N=C2N1 [Anagrelide]	0.0156
Cc1cc(Nc2cc(N3CCN(C)CC3)nc(/C=C/c3ccccc3)n2)n[nH]1	-0.369
CCc1cc(Nc2nccc(-c3c(-c4ccc(OC)c(C(=O)Nc5c(F)cccc5F)c4)nc4ccccn34)n2)c(OC)cc1N1CCC(N2CCN(S(C)(=O)=O)CC2)CC1	0.0473
O=C1CN2Cc3c(ccc(Cl)c3Cl)N=C2N1 [Anagrelide hydrochloride]	0.119
O=C(NCCCNc1nc(Nc2cccc(NC(=O)N3CCCC3)c2)ncc1I)c1cccs1	0.346
CCC[C@H](NC(=O)/C(C#N)=C/c1cccc(Br)n1)c1ccccc1	-0.323

SMILES	growth inhibition by drug alone
COc1cc2nc(N3CCCN(C)CC3)nc(NC3CCN(Cc4ccccc4)CC3)c2cc1OC	0.165
C#Cc1cccc(Nc2ncnc3cc(OCCOC)c(OCCOC)cc23)c1 [Erlotinib HCl]	0.6
CN(C)c1ccccc1CN1CCCN(Cc2ccccc2N(C)C)C1c1ccncc1	-0.101
COc1cc2c(NC3CCN(C)CC3)nc(N3CCCN(C)CC3)nc2cc1OCCCN(C)C	-0.528
COc1ccc(COc2cc3oc(=O)c4cc(C(C)O)ccc4c3cc2OC)cc1 (stereo unspecified) [Palomid 529]	-0.0557
CO[C@@H](C(=O)N1Cc2[nH]nc(NC(=O)c3ccc(N4CCN(C)CC4)cc3)c2C1)c1ccccc1	0.148
Cn1cc(C2=C(c3ccc(Cl)cc3Cl)C(=O)NC2=O)c2ccccc21	-0.389
CCc1ccc(CCOc2ccc(CC3SC(=O)NC3=O)cc2)nc1 (stereo unspecified) [Pioglitazone (Actos)]	-0.369
O=C(O)C1(C(=O)O)CCC1.[NH2-].[NH2-].[Pt+2] [Carboplatin]	-0.182
CS(=O)(=O)c1ccc(C(=O)Nc2ccc(Cl)c(-c3ccccn3)c2)c(Cl)c1 [Vismodegib (GDC-0449)]	-0.186
OCCn1cc(-c2ccc3c(c2)CC/C3=N\O)c(-c2ccncc2)n1	-0.171
CC[C@@H]1C(=O)N(C)c2cnc(Nc3ccc(C(=O)NC4CCN(C)CC4)cc3OC)nc2N1C1CCCC1	0.964
CC[C@]1(O)C[C@H]2CN(CCc3c([nH]c4ccccc34)[C@@](C(=O)OC)(c3cc4c(cc3OC)N(C=O)[C@H]3[C@@](O)(C(=O)OC)[C@H](OC(C)=O)[C@]5(CC)C=CCN6CC[C@]43[C@@H]65)C2)C1 [Vincristine]	0.962
CC(C)(C)c1ccc(S(=O)(=O)/C=C/C#N)cc1	-0.0854
Cc1cn(-c2cc(NC(=O)c3ccc(C)c(Nc4nccc(-c5cccnc5)n4)c3)cc(C(F)(F)F)c2)cn1 [Nilotinib (AMN-107)]	-0.0918
CC(C)(C#N)c1cc(Cn2cncn2)cc(C(C)(C)C#N)c1 [Anastrozole]	-0.0644
C=CCn1c(=O)c2cnc(Nc3ccc(N4CCN(C)CC4)cc3)nc2n1-c1cccc(C(C)(C)O)n1	-0.45
Cn1cnc(N)c2ncnc1-2 [3-Methyladenine]	-0.276
CCc1c2c(nc3ccc(OC(=O)N4CCC(N5CCCCC5)CC4)cc13)-c1cc3c(c(=O)n1C2)COC(=O)[C@]3(O)CC [Irinotecan HCl Trihydrate (Campto)]	-0.0382

Same assay, conditions: 100 nM; time (day): 6; 177Lu-lilotomab satetraxetan 0 ug/ml

SMILES	growth inhibition by drug alone
CNCc1ccc(-c2[nH]c3cc(F)cc4c3c2CCNC4=O)cc1	-0.0893
O=C(O)c1ccc(-c2c[nH]c3ncc(-c4ccccc4)cc23)cc1C1CCCC1	-0.433
CC(=O)c1c(C)c2cnc(Nc3ccc(N4CCNCC4)cn3)nc2n(C2CCCC2)c1=O	-0.285
CCN(CC)CCCCNc1ncc2cc(-c3cc(OC)cc(OC)c3)c(NC(=O)NC(C)(C)C)nc2n1	-0.398
CCC(C)(C)C(=O)O[C@H]1C[C@@H](C)C=C2C=C[C@H](C)[C@H](CC[C@@H]3C[C@@H](O)CC(=O)O3)[C@H]21 [Simvastatin (Zocor)]	-0.175
CC[C@H](Nc1ncnc2[nH]cnc12)c1nc2cccc(F)c2c(=O)n1-c1ccccc1	0.0639
CC(C=CC(=O)NO)=CC(C)C(=O)c1ccc(N(C)C)cc1 (stereo unspecified) [Trichostatin A (TSA)]	0.132
COc1ccc2c3n(c(=NC(=O)c4cccnc4)nc2c1OC)CCN3	-0.048
NC(=O)c1ccc(-c2nc(-c3ccccn3)c(-c3ccc4c(c3)OCO4)[nH]2)cc1	-0.245
CNC(=O)c1cc(Oc2ccc(NC(=O)Nc3ccc(Cl)c(C(F)(F)F)c3)c(F)c2)ccn1 [Regorafenib (BAY 73-4506)]	0.293
Cc1cnc(Nc2ccc(OCCN3CCCC3)cc2)nc1Nc1cccc(S(=O)(=O)NC(C)(C)C)c1	-0.775
CCOc1ccc(Nc2nc(-c3c(C)nc4ccccn34)cs2)cc1	0.952
CC(C)C[C@H](NC(=O)[C@H](Cc1ccccc1)NC(=O)c1cnccn1)B(O)O [Bortezomib (Velcade)]	0.976
O=C1CN2Cc3c(ccc(Cl)c3Cl)N=C2N1 [Anagrelide]	-0.0326
Cc1cc(Nc2cc(N3CCN(C)CC3)nc(/C=C/c3ccccc3)n2)n[nH]1	-0.539
CCc1cc(Nc2nccc(-c3c(-c4ccc(OC)c(C(=O)Nc5c(F)cccc5F)c4)nc4ccccn34)n2)c(OC)cc1N1CCC(N2CCN(S(C)(=O)=O)CC2)CC1	-0.0711
O=C1CN2Cc3c(ccc(Cl)c3Cl)N=C2N1 [Anagrelide hydrochloride]	0.0727
O=C(NCCCNc1nc(Nc2cccc(NC(=O)N3CCCC3)c2)ncc1I)c1cccs1	0.36
CCC[C@H](NC(=O)/C(C#N)=C/c1cccc(Br)n1)c1ccccc1	-0.514

SMILES	growth inhibition by drug alone
COc1cc2nc(N3CCCN(C)CC3)nc(NC3CCN(Cc4ccccc4)CC3)c2cc1OC	0.117
C#Cc1cccc(Nc2ncnc3cc(OCCOC)c(OCCOC)cc23)c1 [Erlotinib HCl]	0.46
CN(C)c1ccccc1CN1CCCN(Cc2ccccc2N(C)C)C1c1ccncc1	-0.219
COc1cc2c(NC3CCN(C)CC3)nc(N3CCCN(C)CC3)nc2cc1OCCCN(C)C	-0.706
COc1ccc(COc2cc3oc(=O)c4cc(C(C)O)ccc4c3cc2OC)cc1 (stereo unspecified) [Palomid 529]	-0.118
CO[C@@H](C(=O)N1Cc2[nH]nc(NC(=O)c3ccc(N4CCN(C)CC4)cc3)c2C1)c1ccccc1	0.29
Cn1cc(C2=C(c3ccc(Cl)cc3Cl)C(=O)NC2=O)c2ccccc21	-0.481
CCc1ccc(CCOc2ccc(CC3SC(=O)NC3=O)cc2)nc1 (stereo unspecified) [Pioglitazone (Actos)]	-0.359
O=C(O)C1(C(=O)O)CCC1.[NH2-].[NH2-].[Pt+2] [Carboplatin]	-0.229
CS(=O)(=O)c1ccc(C(=O)Nc2ccc(Cl)c(-c3ccccn3)c2)c(Cl)c1 [Vismodegib (GDC-0449)]	-0.299
OCCn1cc(-c2ccc3c(c2)CC/C3=N\O)c(-c2ccncc2)n1	-0.236
CC[C@@H]1C(=O)N(C)c2cnc(Nc3ccc(C(=O)NC4CCN(C)CC4)cc3OC)nc2N1C1CCCC1	0.968
CC[C@]1(O)C[C@H]2CN(CCc3c([nH]c4ccccc34)[C@@](C(=O)OC)(c3cc4c(cc3OC)N(C=O)[C@H]3[C@@](O)(C(=O)OC)[C@H](OC(C)=O)[C@]5(CC)C=CCN6CC[C@]43[C@@H]65)C2)C1 [Vincristine]	0.967
CC(C)(C)c1ccc(S(=O)(=O)/C=C/C#N)cc1	-0.195
Cc1cn(-c2cc(NC(=O)c3ccc(C)c(Nc4nccc(-c5cccnc5)n4)c3)cc(C(F)(F)F)c2)cn1 [Nilotinib (AMN-107)]	-0.17
CC(C)(C#N)c1cc(Cn2cncn2)cc(C(C)(C)C#N)c1 [Anastrozole]	-0.17
C=CCn1c(=O)c2cnc(Nc3ccc(N4CCN(C)CC4)cc3)nc2n1-c1cccc(C(C)(C)O)n1	-0.813
Cn1cnc(N)c2ncnc1-2 [3-Methyladenine]	-0.338
CCc1c2c(nc3ccc(OC(=O)N4CCC(N5CCCCC5)CC4)cc13)-c1cc3c(c(=O)n1C2)COC(=O)[C@]3(O)CC [Irinotecan HCl Trihydrate (Campto)]	0.00676
